Bioassay records: PubChem, several laboratories
Sampled rows, rich in hits. Any-hit rate of the full collection: about 27%.
CYP2C9 activ = increases human cytochrome P450 2C9 activity; P11712; recombinant CYP2C9, luciferin-H conversion, luminescence; active compounds read high; factor 1 = untreated enzyme, 0 = blocked; activation factor at 5 µM; 1.4% of 96,000 active; AID 1024;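 active = activation factor of 2 or more for CYP2C9 at a 5 µM dose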;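 note: 0 = sulfaphenazole-blocked wells and 1 = vehicle-only wells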
CYP2C9 inhib = human CYP2C9 inhibition | AID 777 | 20% of 96,000 active | CYP2C9 Supersomes, luciferin-H conversion, luminescence | inhibition, % at 5 µM;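 active = blocking of liver enzyme CYP2C9 beyond about 50% at 5 µM, limit read from the data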
CYP2C19 inh = human CYP2C19 inhibition; CYP2C19 Supersomes, luciferin-H EGE luminescence, 30 min; 21% of 96,000 active; inhibition, % at 5 µM; AID 778; P33261;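 active = CYP2C19 inhibition above a set limit at 5 µM in the primary screen, cut at about 50% in these data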;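 note: plate controls were negative control wells for no effect and 2.5 mM tranylcypromine positive control for full effect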
sEH inhibitor = blocks human soluble epoxide hydrolase activity. P34913. recombinant human sEH enzymatic activity assay. inhibition, % at 2 µM. 0.34% of 91,000 active. AID 707; in the data active = inhibition above about 80%
Target sequence (P34913 whole entry, looked up): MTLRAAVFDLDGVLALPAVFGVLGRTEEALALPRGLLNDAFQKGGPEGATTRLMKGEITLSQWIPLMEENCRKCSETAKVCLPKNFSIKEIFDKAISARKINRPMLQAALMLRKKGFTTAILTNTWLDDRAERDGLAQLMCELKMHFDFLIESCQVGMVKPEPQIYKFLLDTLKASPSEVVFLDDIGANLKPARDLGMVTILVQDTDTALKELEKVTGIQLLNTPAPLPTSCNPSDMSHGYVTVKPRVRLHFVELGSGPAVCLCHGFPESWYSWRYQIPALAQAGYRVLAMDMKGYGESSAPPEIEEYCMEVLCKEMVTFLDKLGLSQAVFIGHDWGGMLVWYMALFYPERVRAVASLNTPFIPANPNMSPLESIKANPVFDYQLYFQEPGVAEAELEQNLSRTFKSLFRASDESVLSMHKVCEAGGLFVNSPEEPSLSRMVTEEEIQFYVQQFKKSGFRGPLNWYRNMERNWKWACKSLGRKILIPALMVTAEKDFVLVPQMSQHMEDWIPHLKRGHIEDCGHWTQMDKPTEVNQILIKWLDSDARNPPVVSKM
sEH act = activators of human soluble epoxide hydrolase; purified human sEH enzymatic activity, activator screen; activation, % at 2 µM; 0.04% of 91,000 active; AID 717; in the data active = activation above about 37%
CYP2C19 act = cytochrome P450 2C19 (human) activation; P33261; recombinant CYP2C19, luciferin-H EGE luminescence; active compounds read high; 0 = fully inhibited enzyme, 1 = untreated enzyme; activation factor at 5 µM; 96,000 tested, under 10 active; AID 1025;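 active = activation factor of at least 2 at 5 µM in the primary screen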;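 note: 0 = wells with 2.5 mM tranylcypromine and 1 = vehicle-only wells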
An asterisk follows results filed as active; / = no result given.

SMILES	CYP2C9 activ	CYP2C9 inhib	CYP2C19 inh	sEH inhibitor	sEH act	CYP2C19 act
CC(C)(CNC(=O)c1cccs1)CNC(=O)c1cccs1	0.1	86*	58*	0	-2	0.4
CCOC(=O)c1sc2nc(C(C)C)c3c(c2c1N)CC(C)(C)OC3	0.3	69*	5	-1	4	0.9
c1csc(-c2nn3c(Cn4nnc5ccccc54)nnc3s2)c1	1.1	-5	5	1	0	0.9
Cc1ccc(CSCCNC(=O)c2ccc(Cl)c(S(=O)(=O)N3CCOCC3)c2)cc1	0.2	81*	62*	74	-73	0.4
COc1cc(S(=O)(=O)N2CCCC3(CCCCC3)C2)ccc1-n1cnnn1	1	-4	39	-5	3	0.6
CCCS(=O)(=O)N1CCN(c2ccccn2)CC1	0.6	40	69*	3	-2	0.3
C=CCOC(=O)C1=C(C)OC(N)=C(C#N)C1c1ccccc1F (centres undefined)	0.4	56*	81*	29	-28	0.2
Cn1c(C(=O)NCCc2c[nH]c3ccccc23)cc2sccc21	1.2	-23	54*	-4	7	0.5
CN(C)Cc1nc2c([nH]1)c(=O)n(C)c(=O)n2C	0.9	6	51*	-6	8	0.5
COc1cc(C(=O)COC(=O)Cc2cnc3sccn23)cc(OC)c1OC	1.1	-13	9	/	/	0.9
COC(=O)CN(C(=O)CSc1nnc(-c2cccc(OC)c2)o1)c1ccc(OC)cc1	0.4	60*	35	4	-3	0.7
O=C(CC1NC2CCCCC2NC1=O)Nc1cccc(C(F)(F)F)c1 (centres undefined)	1.2	-19	-16	-7	8	1.2
O=C(CN1CCN(c2ccccc2)CC1)Nc1nccs1	0.1	90*	70*	9	-4	0.3
COc1cccc(C(O)CC(N)=O)c1 (centres undefined)	1	-5	-8	-13	10	1.1
CC(=O)c1cccc(NS(=O)(=O)c2ccc3c(c2)oc(=O)n3C)c1	0.8	25	43	2	1	0.6
COc1cccc(-c2nn(C)c3sc(C(=O)NCc4ccc(C)o4)cc23)c1	0.5	54*	23	/	/	0.8
CCOC(=O)c1c(C)nc2c(c1C)/C(=N/O)CC(C)(C)C2	0.5	54*	64*	/	/	0.4
FC(F)(F)c1nc(-c2ccncc2)ncc1-c1nnnn1-c1ccccc1	0.3	74*	101*	3	-2	0
COc1cc(S(=O)(=O)NC2CCCCC2)ccc1F	2.1*	-109	85*	-24	22	0.2
COc1ccc(C2NCCO2)cc1OC (centres undefined)	1	0	2	4	-6	1
O=C(CSc1nnc(Cc2ccccc2)o1)NC1CCCCC1	0.9	12	52*	-24	22	0.5
Cc1c(C(=O)O)oc2ccc(S(=O)(=O)N(CC(C)C)CC(C)C)cc12	0.6	36	-5	/	/	1.1
CN1CC2CCCC3(C1)C(=O)NC1(CCCCC1)N=C23 (centres undefined)	1.1	-14	1	/	/	1
O=C1Nc2ccccc2/C1=N\c1sc2c(c1C(=O)Nc1ccccc1)CCCC2	/	/	/	1	4	/
O=C(c1ccc(CS(=O)(=O)c2ccc(Br)cc2)o1)N1CCN(c2ncccn2)CC1	0.2	81*	56*	6	-8	0.4
SMILES	CYP2C9 activ	CYP2C9 inhib	CYP2C19 inh	sEH inhibitor	sEH act	CYP2C19 act
O=C1C(c2ccc(F)cc2)N(CC2COc3ccccc3O2)C(=O)CN1C1CCCCC1 (centres undefined)	0.7	28	-2	5	-2	1
COc1ccc(/C=N/NC(=O)Cc2csc(Nc3cccc(C(F)(F)F)c3)n2)cc1C	/	/	/	10	-10	/
Cc1cc(C)n(CCn2nc(C)cc2C)n1	1	1	40	6	-6	0.6
O=[N+]([O-])c1ccc2nc(/C=C/c3ccc(Cl)cc3)[nH]c2c1	0.6	43	32	20	-19	0.7
O=C(CCn1nnc2ccccc21)Nc1nnc(-c2ccccc2F)s1	0.4	56*	20	9	-9	0.8
COc1ccc(N(CC(O)Cn2c3ccccc3c3ccccc32)S(=O)(=O)c2ccccc2)cc1 (centres undefined)	0.3	70*	83*	10	-6	0.2
CC1CCCN(S(=O)(=O)c2ccc3c(c2)CCN3C(=O)C2CCC2)C1 (centres undefined)	0.7	28	2	/	/	1
Cc1ccc(-c2nnc(CSc3nc4cc5c(cc4cc3C)OCO5)o2)cc1	0.4	65*	32	8	-9	0.7
COc1ccc(NCC(=O)Nc2ccc(Cl)cc2C)c(OC)c1	0	99*	93*	7	-4	0.1
O=C(NCc1ccccc1F)c1ccc2c(c1)OCO2	0.9	10	73*	0	3	0.3
Cc1[nH]c2ccccc2c1/C=N/Nc1nc(Nc2ccc(F)cc2)nc(N2CCOCC2)n1	1.3	-25	1	8	-7	1
CCOc1ccc2ccccc2c1C(=O)N1CCN(c2ccccc2)CC1	0.1	88*	93*	0	0	0.1
Clc1ccc(OCc2nn3c(C4CCCCC4)nnc3s2)cc1	0.1	90*	28	-1	0	0.7
CC(C)COC(=O)C(C#N)c1nc2ccccc2nc1N1CCN(Cc2ccccc2)CC1 (centres undefined)	0.8	23	7	-6	11	0.9
CCC(C)(C)n1nnnc1C(c1cc2ccc(OC)cc2[nH]c1=O)N1CCc2ccccc2C1 (centres undefined)	0.3	73*	18	-11	9	0.8
Cc1ccc(-c2csc(NC(=O)c3cccc([N+](=O)[O-])c3)n2)cc1	1.1	-10	-8	3	0	1.1
Cc1cc(NC(=O)CSc2nnc(COc3cccc(C)c3C)n2Cc2ccco2)no1	0.7	31	12	-22	23	0.9
CSc1ccccc1NC(=O)c1c(C)noc1C	1	-4	10	0	-1	0.9
CCCCC(NC(=O)c1ccccc1)C(=O)OCC(=O)N1c2ccccc2Sc2ccccc21 (centres undefined)	0.1	94*	44	-10	9	0.6
CCOC(=O)c1cccc(NC(=O)CN(c2ccc(C)cc2)S(=O)(=O)c2c(C)n[nH]c2C)c1	0.2	82*	61*	-8	12	0.4
CCn1c(SCc2nc3cc(OC)c(OC)cc3c(=O)[nH]2)nnc1-c1ccncc1	1	0	6	-4	5	0.9
COc1ccc(-c2nnc(SCC(=O)Nc3ncc(C)s3)n2-c2ccccc2)cc1OC	0.5	51*	62*	5	-3	0.4
COc1cccc(OC)c1C(=O)NN1CCCCC1	1.1	-13	-4	-8	8	1
Cc1cc(N2CCN(C(=O)c3ccco3)CC2)nc(-c2ccccc2)n1	0.4	55*	74*	/	/	0.3
Cc1ccc(-c2noc(CN(C(=O)C(c3ccccc3)c3ccccc3)C(C)C)n2)cc1	0.3	66*	22	9	-6	0.8
